# Assay outcomes (PubChem)
# A selection: hits, their analogues and other compounds. The true share with any hit is near 3%.
# SENP8 block-1: inhibitors of human SENP8 protease. recombinant SENP8, Nedd8 substrate fluorescence. actives 0.64% (n = 360,000). Q96LD8. AID 602440. inhibition, % at 20 µM; in the data active = inhibition mostly above about 40%, no sharp cut-off; inactive = mostly below about 27%
# SENP6 inh: inhibitors of human SENP6 protease; Recombinant SENP6 catalytic domain, aminoluciferin luminescence; inhibition, % at 10 µM; actives 1.8% (n = 330,000); AID 2599;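 active = inhibition above about 50% at the single tested dose, limit read from the data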;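 note: plate controls were DMSO wells with enzyme for no effect and DMSO wells lacking enzyme for full effect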
# Target sequence (Q9GZR1 628-1112 limits assumed): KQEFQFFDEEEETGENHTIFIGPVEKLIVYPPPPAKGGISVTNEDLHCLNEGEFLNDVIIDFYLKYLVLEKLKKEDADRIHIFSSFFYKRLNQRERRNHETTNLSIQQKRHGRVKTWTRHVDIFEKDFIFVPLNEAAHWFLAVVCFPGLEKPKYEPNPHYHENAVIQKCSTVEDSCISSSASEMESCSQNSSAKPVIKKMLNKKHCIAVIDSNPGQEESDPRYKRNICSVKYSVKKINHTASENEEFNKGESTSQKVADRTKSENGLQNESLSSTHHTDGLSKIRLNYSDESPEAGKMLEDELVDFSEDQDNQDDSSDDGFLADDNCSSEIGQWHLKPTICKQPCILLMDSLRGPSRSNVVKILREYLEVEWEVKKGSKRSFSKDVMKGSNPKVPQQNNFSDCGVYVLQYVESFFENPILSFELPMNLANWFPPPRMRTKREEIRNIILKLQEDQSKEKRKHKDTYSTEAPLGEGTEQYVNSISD
# PPC-1+TRAIL kill: kills PPC-1 cancer cells in the presence of TRAIL. actives 0.41% (n = 220,000). AID 1443. cell killing (% activity), % at 4 µM or 5 µM. PPC-1 cells + TRAIL, ATPLite viability luminescence;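 active = cell killing above 50% in the first pass at 4 µM, then a duplicate retest at 5 µM averaging 50% or more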;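 note: plate controls were cells with TRAIL plus DMSO for no effect and medium-only wells lacking cells for full effect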
# SENP8 block-2: SENP8 protease inhibition. actives 1.2% (n = 330,000). inhibition, % at 10 µM. AID 2540. purified SENP8, Z-RLRGG-aminoluciferin cleavage, luminescence; in the data active = inhibition above about 50%
# SENP7 inh: inhibitors of human SENP7 protease. AID 434973. Q9BQF6. recombinant SENP7, Z-RLRGG-aminoluciferin luminescence, 40 min. actives 1.5% (n = 330,000). inhibition, % at 5 µM;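 active = inhibition above about 50% at the single test dose, limit read from the data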;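 note: plate controls were DMSO with enzyme for no effect and no enzyme buffer wells for full effect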
# C8 TRAIL sens: caspase-8 TRAIL sensitization. AID 624354. actives 1% (n = 360,000). inhibition (viability loss, TRAIL sensitization), % at 10 µM. NB7+C8 cells + TRAIL, ATPlite viability luminescence;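 active = compounds causing at least 50% loss of cell viability in the single-dose screen, relative to plate controls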
# SENP8 confirm: confirmation of human SENP8 protease inhibitors. shares compounds with SENP7 inh. Recombinant SENP8, Z-RLRGG-aminoluciferin luminescence, 60 min. inhibition, % at 12.5 µM. actives 40% (n = 6,200). AID 488912;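 active = mean inhibition across replicates above about 50%, limit read from the data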
# SENP6 conf: human SENP6 inhibition, confirmed; shares compounds with SENP7 inh; inhibition, % at 12.5 µM; recombinant SENP6, Z-RLRGG-aminoluciferin luminescence; AID 488915; actives 58% (n = 6,200)
# SENP7 confirm: human SENP7 inhibition, confirmed; shares compounds with SENP7 inh; recombinant SENP7, Z-RLRGG-aminoluciferin luminescence, 40 min; inhibition, % at 12.5 µM; actives 69% (n = 6,200); AID 488917
# Casp3 select: selectivity test for SENP inhibitors: human caspase-3 inhibition. AID 488918. actives 60% (n = 6,200). purified caspase-3, Z-DEVD-aminoluciferin luminescence, 60 min. shares compounds with SENP7 inh. inhibition, % at 12.5 µM;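 active = mean inhibition above about 50%, limit read from the data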;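 note: plate controls were enzyme with DMSO for no effect and wells without caspase-3 for full effect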
# Luc interf: luminescence interference (SENP counter-screen); inhibition, % at 12.5 µM; actives 39% (n = 6,200); Pre-incubated SENP8/Z-RLRGG-aminoluciferin, luciferase luminescence interference; shares compounds with SENP7 inh;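 active = mean inhibition above about 50% when retested at one dose, limit read from the data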;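 note: plate controls were DMSO wells with completed reaction for no effect and substrate without enzyme for full effect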
# Numbers without * were called inactive; i = inactive; . = no result shown.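 Rule for the calls, unless noted: active = mean inhibition above about 50% in the one-dose retest (limit read from the data); inactive = the rest.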
SMILES,SENP8 block-1,SENP6 inh,PPC-1+TRAIL kill,SENP8 block-2,SENP7 inh,C8 TRAIL sens,SENP8 confirm,SENP6 conf,SENP7 confirm,Casp3 select,Luc interf
COc1ccc(NC(=O)c2ccc(OC(F)F)cc2)cc1Cl,-3,93*,37,95*,97*,42,86*,95*,100*,92*,76*
COc1cc(NCc2ccccc2O)c2ncccc2c1,-23,1,2,-9,-6,-5,.,.,.,.,.
Cn1cccc1C(=O)N/N=C/c1c(Cl)cccc1Cl,4,79*,.,76*,83*,2,83*,82*,72*,91*,26
Cc1cc(=O)[nH]c(SCC(=O)c2ccccc2)c1C#N,26,74*,17,60*,26,-4,72*,74*,94*,82*,79*
CCN1C(=O)[C@H]2[C@@H](c3ccc(C(F)(F)F)cc3)N[C@]3(CCCN(Cc4ccco4)C3=O)[C@H]2C1=O,-17,.,.,.,.,-4,.,.,.,.,.
O=C(CCc1nnc(C2CCCCC2)o1)N1CCC(Oc2cccnc2)CC1,3,3,.,-1,-2,0,.,.,.,.,.
CCOC(=O)Cn1nc(C)n(-c2ccc(C)cc2)c1=O,5,-3,8,7,101*,-5,3,1,-1,0,-1
COC(=O)Nc1nnc(-c2ccccc2Cl)s1,-139,76*,27,50,72*,36,57*,56*,83*,50,23
Cc1nc(Cl)cc(N/N=C/c2ccc(O)cc2)n1,2,87*,.,89*,91*,18,90*,90*,99*,90*,87*
CCCCn1c(N)c(N(CC)C(=O)c2ccc(C#N)cc2)c(=O)[nH]c1=O,-9,-13,.,1,2,-5,.,.,.,.,.
COCCNC(=O)CN(C(=O)c1ccc(N2CCCC2)nc1)c1ccc(F)c(Cl)c1,-5,51*,.,56*,1,4,13,10,12,4,7
Cc1cc(=O)n2[nH]c(SCc3ccc(Cl)cc3)nc2n1,0,52*,4,32,1,11,38,34,69*,65*,41
Cc1cc(N/N=C/c2ccccc2O)nc(-c2ccccc2O)n1,10,-10,39,-17,-2,19,.,.,.,.,.
CCOc1ccc(NC(=O)c2ccc(NS(=O)(=O)c3cccs3)cc2)cc1,10,-15,.,-2,9,13,.,.,.,.,.
COc1ccc(C(=O)c2nccc3cc(OC)c(OC)cc23)cc1OC,65*,89*,.,95*,92*,-12,86*,92*,81*,49,2
CN(C)c1nn(C(=O)Nc2ccc(Cl)cc2Cl)cc1-c1ccccc1,8,4,9,3,101*,8,-13,-8,-3,0,-8
O=C(c1cccc(Br)c1)c1coc2ccc(O)cc12,18,86*,.,84*,72*,18,56*,73*,95*,51*,24
O=C(Nc1ccc2[nH]ncc2c1)c1ccc(F)cc1,12,3,.,-10,-16,38,.,.,.,.,.
Clc1cccc(CN2CCN(Cc3nc(CCc4ccccc4)no3)CC2)c1,16,-15,-19,-3,-5,-22,.,.,.,.,.
O=C(NCc1ccccc1F)c1ccc2c(c1)OCO2,4,-4,-7,-11,-6,6,.,.,.,.,.
O=C(Cc1ccsc1)NNC(=O)c1cccc(Cl)c1,-1,1,.,-5,0,11,.,.,.,.,.
CCOC(=O)c1c(C)n(C)c2ccc(OC(=O)c3ccco3)cc12,22,-5,5,3,6,-16,.,.,.,.,.
Nc1nn(-c2cccc(F)n2)cc1-c1ccccc1,7,87*,25,84*,92*,33,-28,81*,97*,83*,27
COc1ccc(-c2cc(C(=O)Nc3cc(S(=O)(=O)N4CCOCC4)ccc3N3CCOCC3)c3ccccc3n2)cc1,-292,1,10,2,12,-3,.,.,.,.,.
COc1ccc(C(C#N)CC(=O)c2ccc(OC)c(OCc3ccccc3)c2)cc1OC (stereo not drawn),-58,.,.,.,.,-7,.,.,.,.,.
SMILES,SENP8 block-1,SENP6 inh,PPC-1+TRAIL kill,SENP8 block-2,SENP7 inh,C8 TRAIL sens,SENP8 confirm,SENP6 conf,SENP7 confirm,Casp3 select,Luc interf
Cc1cc(C(=O)CN2C(=O)c3ccccc3C2=O)c(C)n1Cc1cccs1,13,-25,5,-11,-4,46,.,.,.,.,.
COc1ccc(-n2c(O)c(/C=N/NS(=O)(=O)c3cccc([N+](=O)[O-])c3)c3ccccc3c2=O)cc1OC,-400,53*,14,10,25,-3,10,19,-5,0,0
O=C1c2ccccc2-c2nc3ccccc3cc21,14,91*,.,86*,90*,48,0,88*,99*,86*,70*
Cc1ccc(NC(=S)Nc2cccc3ccccc23)cc1,-463,81*,.,36,17,13,5,-2,2,4,10
CCCCN(C(=O)c1cc(=O)[nH]c2ccccc12)c1c(N)n(CCCC)c(=O)[nH]c1=O,-37,-15,.,-5,8,-5,.,.,.,.,.
O=C(c1ccccc1)c1ccc2cc(O)ccc2c1,-25,99*,.,96*,96*,19,7,99*,102*,92*,97*
O=C(Cc1ccccc1)Nc1ccc(NC(=O)C2CCCCC2)nc1,2,5,.,4,1,7,.,.,.,.,.
C/C(=N/N=C/c1ccccc1O)c1ccccc1O,17,60*,.,55*,86*,6,19,30,30,26,10
N#Cc1ccccc1CSc1ccc(-c2nc3ccccc3[nH]2)cn1,-48,64*,2,49,6,15,67*,63*,80*,34,53*
O=C(Cn1cncn1)c1ccc(F)cc1F,13,-23,16,-16,-9,-3,.,.,.,.,.
CCCCCCNC(=O)c1c(O)c2cccc3c2n(c1=O)CCC3,-95,-19,26,0,-2,-9,.,.,.,.,.
Cc1ccc(C)c(NC(=S)NCC(c2ccccc2)N(C)C)c1 (stereo not drawn),5,6,16,1,6,-7,.,.,.,.,.
O=C(NCC1CCCN(Cc2ccc3nonc3c2)C1)c1cccc(C(F)(F)F)c1 (stereo not drawn),12,-6,.,-13,4,-3,.,.,.,.,.
